NS1 function inh – influenza NS1 inhibition; Potency, µM (series often up to 46.1 µM), without a hit: top-dose activity, positive = more growth; actives 0.4% (n = 270,000); AID 2326; calls by dose curve; further: potency means the concentration at half of the fitted maximal effect; actives are rising curves; nearly all actives have a fitted effect of over 50% in size
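OD600 was taken as the measure of yeast growth restored by compound in an NS1-expressing S. cerevisiae strain. Cells had been washed out of glucose medium and diluted 1:100 into galactose -URA medium, pH 6.0.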
LmPK inhibitor – inhibitors of Leishmania mexicana pyruvate kinase. purified LmPK, Kinase-Glo ATP luminescence, 1 h. AID 1721. Q27686. Potency, µM (titrated, usually from 57.5 µM), for inactives: at the top dose activity change, negative = inhibition, actives largely listed as inhibitors. actives 0.37% (n = 290,000); further: potency means the concentration at half of the fitted maximal effect; on the % scale 0 is the no-effect control and ±100 the full control effect
Target sequence (Q27686 whole entry, looked up): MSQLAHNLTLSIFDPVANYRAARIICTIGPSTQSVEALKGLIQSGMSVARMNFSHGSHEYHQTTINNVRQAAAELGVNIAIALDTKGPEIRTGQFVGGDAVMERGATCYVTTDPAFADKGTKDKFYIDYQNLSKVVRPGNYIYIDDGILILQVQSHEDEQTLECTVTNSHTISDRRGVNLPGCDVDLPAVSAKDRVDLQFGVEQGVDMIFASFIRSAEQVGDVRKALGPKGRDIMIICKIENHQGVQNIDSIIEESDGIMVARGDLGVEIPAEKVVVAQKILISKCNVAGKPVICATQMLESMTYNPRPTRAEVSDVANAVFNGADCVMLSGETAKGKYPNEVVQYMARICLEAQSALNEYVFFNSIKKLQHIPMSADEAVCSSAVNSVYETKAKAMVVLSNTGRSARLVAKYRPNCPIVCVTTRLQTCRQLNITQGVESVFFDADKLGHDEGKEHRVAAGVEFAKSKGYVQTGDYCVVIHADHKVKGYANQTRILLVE
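Purified LmPK (0.1 nM) with 0.5 mM PEP and 0.1 mM ADP in imidazole buffer pH 7.2 with MgCl2/KCl, 1 h at room temperature. ATP formed was read by luciferase luminescence and normalized to no-enzyme and uninhibited controls.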
AMA1 RON2 block – AMA1-RON2 (P. falciparum) interaction inhibition | AlphaScreen AMA1-biotinylated RON2 peptide binding | Potency, µM (titrated, usually from 58.2 µM), inactives show top-dose activity change, negative = inhibition, actives largely listed as inhibitors | actives 0.2% (n = 360,000);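 further: potency means the concentration at half of the fitted maximal effect; 0% = vehicle wells and -100% = peptide control; nearly all actives have a fitted effect of over 45% in size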
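AMA1 (3D7) with his tag at 25 nM final met compounds first, then biotinylated RON2 peptide at 25 nM; detection used donor plus acceptor beads, 10 µg/mL apiece, read by AlphaScreen after 30 min at room temperature.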
TbPYK inhibitor – inhibitors of Trypanosoma brucei pyruvate kinase; TbPYK enzyme, Kinase-Glo Plus ATP luminescence, 45 min; actives 0.12% (n = 410,000); Potency, µM (series often up to 76.8 µM), without a hit: top-dose activity, negative = inhibition, most hits filed as inhibitors; further: potency means the concentration at half of the fitted maximal effect; on the % scale 0 is the no-effect control and ±100 the full control effect; nearly all actives have a fitted effect of over 50% in size
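Activity of T. brucei pyruvate kinase was followed by Kinase-Glo Plus luminescence after the enzyme reacted 45 min at room temperature with 130 uM ADP (final) and substrate. Test compounds were added before ADP at multiple concentrations.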
FBPA Giardia inh – Giardia lamblia aldolase inhibition. actives 0.71% (n = 290,000). Potency, µM (series often up to 59.6 µM), for the others: at the highest dose activity, negative = inhibition, usual class: inhibitors. AID 2451. purified Giardia FBPA; further: potency means the concentration at half of the fitted maximal effect; on the % scale 0 is the no-effect control and ±100 the full control effect; nearly all actives have a fitted effect of over 55% in size
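40 nM FBPA preincubated 10 min at RT with compound (up to 57.5 uM final), then substrate plus GAPDH/TPI/NAD/arsenate coupling and diaphorase/resazurin added. Fluorescence read after 20 min at RT, 525/598 nm.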
NS1 inh valid – influenza NS1 function inhibition validation | shares compounds with NS1 function inh | influenza NS1 function cell assay, 15-point titration | activity change, negative = inhibition, % at 32.9 µM | 1,400 tested, under 10 active | AID 492980; calls by dose curve; further: 0% is about no effect
Flu PR8 replic – influenza virus titer reduction, NS1 project | shares compounds with NS1 function inh | actives 30% (n = 95) | AID 504647 | virus titer (log TCID50), log10 TCID50 at 5 µM | MDCK infected influenza A/PR/8/34, virus titer TCID50; active compounds read low; call rule not given here
Starred values were filed as active, the others as inactive; u = inconclusive; x = no result given. Compounds with a hit are over-represented: about 1.2% of the library has one in this group of screens. Unless noted, the call rests on the fitted dose curve; in most records, active means well fitted curve in the direction sought with a large enough effect; inconclusive means small, poorly fitted or top-dose-only effect, or another doubt; inactive means no such curve, though single readings can be large; an effect the other way counts as inactive or inconclusive.

SMILES | NS1 function inh | LmPK inhibitor | AMA1 RON2 block | TbPYK inhibitor | FBPA Giardia inh | NS1 inh valid | others
Cc1cc(C(=O)O)cc(S(=O)(=O)Nc2ccccc2C(=O)NC(C)c2ccccc2)c1C (stereo unspecified) | 7.94µM* | 2.4% | -7.4% | -8.8% | 1.3% | 31.3
CCOC(=O)c1c(C)oc2c1c(/C=N/c1ccccn1)c(O)c1ccccc12 | 25.2% | x | x | x | x | x
O=[N+]([O-])c1ccc2c(c1)S(=O)(=O)C=C2 | x | x | x | x | -3.7% | x
O=C(CO)NCCCOc1cccc(CN2CCCCC2)c1 | x | x | x | -7.3% | x | x
CC(C)(C)N(Cc1ccccc1)C(=O)CCc1ccccc1 | u | 0.5% | 7.7% | 1.2% | 11.8% | -32.6
Cc1ccc(-c2noc(C3CCCN(C(=O)c4ccccc4Br)C3)n2)o1 (stereo unspecified) | u | 2.1% | 3.4% | -19.7% | 4.2% | -10.1
CCc1cccc(NC(=O)CSc2ncc3c(n2)-c2ccccc2N(CC)S3(=O)=O)c1 | x | x | x | 2.8% | x | x
Cc1[nH][nH]c(=O)c1C(c1ccc(-c2ccc(F)cc2)o1)c1c(C)[nH][nH]c1=O | -6.2% | 1.6% | -3.6% | -16.0% | u | x
CC1=C(C#N)c2nc(N)c(C#N)c(C)c2/C1=C\c1ccc(C)cc1 | 12.6µM* | -7.2% | x | x | x | u
O=C(N/N=C/c1ccc(OC2CSC2)cc1)c1ccccc1 | -6.3% | -11.2% | -0.7% | -4.4% | 0.8% | x
O=C(N/N=C\c1ccc(Br)o1)C1COc2ccccc2O1 (stereo unspecified) | -6.8% | 1.2% | 20.5% | -13.2% | -2.3% | x
COc1ccccc1NC(=O)Cn1c(=O)n(CCc2c[nH]c3ccccc23)c(=O)c2cccnc21 | 11.2µM* | 2.8% | -1.9% | 0.8% | -4.1% | 25.6
CCCCC[C@H](O)/C=C/[C@H]1OC(O)C[C@H](O)[C@@H]1C/C=C\CC(=O)O (stereo partly specified) | x | x | x | x | 2.6% | x
O=C(CN(CC1CCCO1)C(=O)CNS(=O)(=O)c1ccccc1)NCc1ccco1 (stereo unspecified) | -0.7% | 3.3% | 13.5% | -1.1% | 12.5% | x
O=C(NC(=S)Nc1ccc(N2CCCC2)cc1)c1ccccc1[N+](=O)[O-] | u | 1.6% | 49.2% | -12.9% | -0.1% | 2.1
O=C(c1ccco1)N1CCC2(CCCN(C(c3ccccc3)c3ccccc3)C2)CC1 | x | x | x | -1.4% | 5.4% | x
COc1ccc(-c2ccc(OC)c(C3C4C=CCCC4(C)C(=O)N3Cc3ccccc3)c2)cc1OC (stereo unspecified) | x | x | x | x | -4.7% | x
COc1ccc(OC)c(NC(=O)c2ccccc2NS(=O)(=O)c2cccc3cccnc23)c1 | 14.1µM* | 4.8% | -14.4% | -2.5% | -16.6% | 6.0
NC(=O)[C@H]1CC2(CC(c3cccc(NC(=O)CC(c4ccccc4)c4ccccc4)c3)=NO2)CN1C(=O)CC(c1ccccc1)c1ccccc1 (stereo partly specified) | 7.08µM* | 1.9% | -2.1% | 0.0% | -5.1% | 11.6 | Flu PR8 replic=8
COc1ccc(/C=N/NC(=O)c2cc(-c3ccc(C)cc3C)nc3ccccc23)cc1COC(C)=O | 10µM* | 4.9% | -6.9% | 10.1% | 1.3% | 5.6
COC(=O)c1ccc(Sc2ccccc2NS(=O)(=O)c2ccc(C)cc2)nc1 | u | 0.0% | -0.3% | 2.6% | -3.1% | u
Cn1c(O)c(C=NCc2ccco2)c(=O)n(C)c1=O | 8.91µM* | 7.2% | 4.8% | 2.3% | -1.9% | -13.5
COCc1nnc(NC(=O)COc2ccc3c(c2)OCO3)s1 | -3.0% | -3.6% | -8.0% | 2.1% | -23.2% | x
COc1ccc2c(c1)c(C(=O)O)c(C)n2CCc1ccc(OC)c(OC)c1 | 6.31µM* | 2.8% | -2.2% | -6.6% | 12.6% | 5.6
COc1ccc(-c2nc(NC(=O)C3CC(=O)N(c4ccc5c(c4)OCCO5)C3)sc2C)cc1 (stereo unspecified) | 11.2µM* | 2.9% | u | -19.4% | -5.8% | 7.0
SMILES | NS1 function inh | LmPK inhibitor | AMA1 RON2 block | TbPYK inhibitor | FBPA Giardia inh | NS1 inh valid | others
COc1ccc(S(=O)(=O)N2CCN(C(=O)C3CC3)CC2)cc1 | u | 1.1% | 5.1% | -1.9% | -3.0% | -2.1
CCOc1ccc(-c2cnc(NCc3cccc(Cl)c3)n2C)cc1 | x | x | x | 10.9% | x | x
CC(C)(C)c1nnc2sc(SCC(=O)c3ccc(Cl)cc3)nn2c1=O | 11.2µM* | 1.9% | -0.7% | -3.8% | -14.6% | 26.1 | Flu PR8 replic=8.5
CCOCCCNS(=O)(=O)c1ccc(NC(=O)Cc2c(F)cccc2Cl)cc1 | u | 6.3% | -10.7% | -1.2% | 3.9% | -14.1 | Flu PR8 replic=8.33
CCOc1ccc(NC(=S)N(CCc2c(C)[nH]c3ccc(C)cc23)Cc2ccco2)cc1 | 11.2µM* | 0.3% | 21.9% | -6.6% | -1.1% | -32.6
Nc1nc(N)c(N=Nc2ccc(C(=O)O)cc2)c(N)n1 | -3.0% | -5.9% | -10.0% | -1.5% | -3.2% | x
CC1CC(C)CN(c2ccc(C(=O)NCc3ccc4c(c3)OCO4)cc2[N+](=O)[O-])C1 (stereo unspecified) | 10µM* | 1.5% | u | 2.9% | -10.3% | -16.8
CCc1cccc(C)c1Nc1c(-c2ccc(N3CCOCC3)cc2)nc2ncccn12 | x | x | x | -13.0% | x | x
Nc1nonc1C(=O)N/N=C/c1ccncc1 | x | -23.0% | 17.8% | 1.7% | 7.7% | x
COc1cccc(C(=O)NCCSc2c(-c3ccc(F)cc3)[nH]c3ccccc23)c1OC | x | x | x | -8.8% | x | x
CC1CCc2cc(F)ccc2N1C(=O)CSc1nnc2c(n1)[nH]c1ccc(F)cc12 (stereo unspecified) | u | 5.1% | 0.1% | 8.4% | -14.0% | 3.5
Clc1ccc(-c2nnc3sc(-c4ccc(Br)o4)nn23)cc1 | 10.8% | 2.2% | -8.0% | 2.8% | 3.4% | x
CCN(CCO)c1nc(SC)nc2c1sc1nc(-c3ccco3)c3c(c12)CCC3 | u | 2.1% | 7.3% | -7.5% | -4.5% | -1.5
CCc1ccc(S(=O)(=O)Nc2ccc(O)c3ccccc23)cc1 | 2.5% | u | u | -2.0% | -15.5% | x
COC(=O)[C@H](COC(C)(C)C)NC(=O)O[C@H]1C(=O)c2cc(OC)ccc2O[C@@H]1c1ccc(OC)c(Br)c1 | x | x | x | x | 0.3% | x
O=C(CSc1nnc(Nc2ccccc2)s1)Nc1cccc(S(=O)(=O)N2CCCCC2)c1 | 11.2µM* | -0.4% | 3.4% | -12.3% | 4.6% | u
Cc1cc2nc3c(=O)n(C4CCCCC4)c(=O)[nH]c3nc2cc1N | 7.94µM* | -8.1% | 65.0% | u | u | 0.5
CCC1=C(OC(=O)N(CC)CC)N2C(=O)OC(=NCCOC)[C@]2(C)[C@H]2C1=CC[C@H]1C(=O)N(CC)C(=O)[C@H]12 | x | x | x | x | 0.1% | x
Cc1ccc(S(=O)(=O)N(C)c2cc(S(=O)(=O)N3CCC(C)CC3)c(C)cc2C)cc1 | 11.2µM* | 4.5% | -6.0% | -8.0% | x | 9.8
Cc1noc(C)c1-c1ccc2ncnc(NCc3cccn3C)c2c1 | x | x | x | x | -1.7% | x
